The values below come from PubChem BioAssay (Tox21).

Molecules are shown by their SMILES. Several values for one entry are separate records, joined by “and”; a condition that tells them apart may be missing. Equal entries are not always repeated. Results filed as inconclusive are left out. Values without a mark were called inactive. Activity calls are given as the source filed them. Calls come from the whole dose curve; as a rule, active = well fitted cell-killing curve with a large enough effect in the repeat runs; inconclusive = weak or mixed curves, or effect the other way; inactive = no such curve, though single readings can be large or run the other way. Positions of bridges follow the written chain, without caps; N, C: chain ends. Non-standard residues stand in square brackets, D forms with d. Residues, ends and D or L forms follow the SMILES beside them. *: point of attachment. X2 = CC[C@H](C)CCCCC(=O)*; Dab = NCC[C@H](N)C(=O)O
% is set by controls: 0 for no effect and ±100 for the full control effect; potency is the fitted concentration of half-maximal effect.

The nature of the first assay: qHTS assay to identify small molecule antagonists of the glucocorticoid receptor (GR) signaling pathway - cell viability counter screen (AID 720693). Note: nearly all actives have a fitted effect of over 55% in size. The note with it: GR-bla HeLa viability, CellTiter-Glo luminescence, 18 h, with 5 nM dexamethasone present; series mostly up to 58.5 µM; viability change, negative = cytotoxic: at the top concentration.
With `C=C1c2c(Cl)ccc(O)c2C(O)=C2C(=O)[C@]3(O)C(O)=C(C(N)=O)C(=O)[C@@H](N(C)C)[C@@H]3[C@@H](O)[C@H]12`, the “viability change, negative = cytotoxic” value was 16.2% [at 27 µM].
Still for that read-out and setting: with `CCCCCC(O)/C=C/C=O` (stereo not drawn) the figure was 2.74%.
Still for that read-out and setting: with `CCC(c1ccccc1)c1noc(CCN(CC)CC)n1` (stereo not drawn) the figure was 2.05%; with `CN1CCc2c(c3ccccc3n2Cc2ccccc2)C1`, 1.45% [at 27 µM]; with `CC(=O)OCC(=O)[C@@]12OC3(CCCC3)O[C@@H]1C[C@H]1[C@@H]3CCC4=CC(=O)C=C[C@]4(C)[C@@]3(F)[C@@H](O)C[C@@]12C`, -1.09%.
On the same count and under the same terms, with `CCCCCCCCCCCCCCCCCCOP(=O)([O-])OC1CC[N+](C)(C)CC1` the figure was 14% [at 27 µM]; with `CC[C@H](C)CCCCC(=O)N[C@@H](CCN)C(=O)N[C@H](C(=O)N[C@@H](CCN)C(=O)N[C@H]1CCNC(=O)[C@@H]([C@H](C)O)NC(=O)[C@H](CCN)NC(=O)[C@H](CCN)NC(=O)[C@H](CC(C)C)NC(=O)[C@@H](CC(C)C)NC(=O)[C@H](CCN)NC1=O)[C@@H](C)O` (X2-[Dab]T[Dab][Dab][Dab][dL]L[Dab][Dab][dT]; lactam 4-C), -0.872% [at 27 µM].
Turning to `CC(C)CN(C[C@@H](O)[C@H](Cc1ccccc1)NC(=O)O[C@H]1CO[C@H]2OCC[C@H]21)S(=O)(=O)c1ccc(N)cc1`, the “viability change, negative = cytotoxic” value was 13.5%.
Same read-out and setting: to `CCOC(=O)[C@H](CS)NCCN[C@@H](CS)C(=O)OCC` belongs -0.674%; to `CC#CCC(C)[C@H](O)/C=C/[C@@H]1[C@H]2C/C(=C/CCCC(=O)O)C[C@H]2C[C@H]1O` (stereo partly drawn), -11.2%; to `CC(C)(C)NC(=O)[C@H]1CC[C@H]2[C@@H]3CC=C4C=C(C(=O)O)CC[C@]4(C)[C@H]3CC[C@]12C`, -6.82%.
Still for that read-out and setting: with `COc1ccc(C(=O)Nc2ccccc2CCC2CCCCN2C)cc1` (stereo not drawn) the figure was -2.22%.
In the case of `CS(=O)(=O)c1ccc(C2=C(c3ccccc3)C(=O)OC2)cc1`, the “viability change, negative = cytotoxic” value was 3.37%.
Same read-out and setting: with `CC(C)(C)NCC(O)CSc1nc(-c2ccc(C(N)=O)s2)cs1` (stereo not drawn) the figure was 2.19%; with `C#C[C@]1(O)CC[C@H]2[C@@H]3CCC4=C(CCC(=O)C4)[C@H]3CC[C@@]21C`, -12% [at 27 µM]; with `CCCCCCCCCCCCCCCCCC[N+](C)(C)CCC[Si](OC)(OC)OC`, 5.95%.
For `CCCCC(C)(O)C/C=C/[C@H]1[C@H](O)CC(=O)[C@@H]1CCCCCCC(=O)OC` (stereo partly drawn), the “viability change, negative = cytotoxic” value was -8.99%.
Same read-out and setting: to `CCC(=O)OCC(=O)[C@@]1(OC(=O)CC)[C@H](C)C[C@H]2[C@H]3[C@H]([C@@H](O)C[C@@]21C)[C@@]1(C)C=CC(=O)C=C1C[C@H]3Cl` belongs -0.996% [at 27 µM]; to `C[N+]1(C)[C@@H]2CC(OC(=O)C(O)(c3cccs3)c3cccs3)C[C@H]1[C@@H]1O[C@@H]12` (stereo partly drawn), 12.3%; to `CC(C)NCC(O)COc1ccccc1-n1cccc1` (stereo not drawn), 19.5%.
With `CCN(CC)c1ccc(N=Nc2ccc(S(=O)(=O)N(C)C)cc2)c(S(=O)(=O)NCC[n+]2ccccc2)c1`, the “viability change, negative = cytotoxic” value was -6.37%.
Same read-out and setting: to `O=C1CCC(=O)N1CO` belongs -2.53%; to `CC(NNC(=O)c1ccccc1)c1ccccc1` (stereo not drawn), -5.38%.
Same read-out and setting: with `CCCCC[C@H](O)/C=C/[C@H]1[C@H](O)CC(=O)[C@@H]1CCCCCCC(=O)O` the figure was 24.4% [at 27 µM]; with `CCOC(=O)O[C@]1(C(=O)COC(=O)CC)CC[C@H]2[C@@H]3CCC4=CC(=O)C=C[C@]4(C)[C@H]3[C@@H](O)C[C@@]21C`, 9.81% [at 27 µM]; with `COc1ccc2c(=O)c(C)c(-c3ccccc3)oc2c1CN(C)C`, -7.18%.
As to `CC1(C)[C@@H]2CC[C@@]1(C)[C@H](OC(=O)CSC#N)C2`, the “viability change, negative = cytotoxic” value is 13%.
For the compound `CC(=O)[C@]1(O)Cc2c(O)c3c(c(O)c2[C@@H](O[C@H]2C[C@H](N)[C@H](O)[C@H](C)O2)C1)C(=O)c1c(O)cccc1C3=O`, the Potency was 3.01 µM (active).
With `Cc1cccc(C)c1N(CCCc1cccnc1)C(=O)C(C)N` (stereo not drawn), the “viability change, negative = cytotoxic” value was 6.47%.
With `Cc1nc(NS(=O)(=O)c2ccc(N)cc2)nc(C)c1Br`, the “viability change, negative = cytotoxic” value was 0.298%.
Regarding `Cn1c(=O)c2c(ncn2CCOC(=O)C(C)(C)Oc2ccc(Cl)cc2)n(C)c1=O`, the “viability change, negative = cytotoxic” value was -1.05%.
Still for that read-out and setting: with `[O]=[Bi][O]C(=O)[O][Bi]=[O]` the figure was 8%; with `O=S(=O)(O)c1cc(O)c2c(N=Nc3ccc(Nc4ccccc4)c4c(S(=O)(=O)O)cccc34)cc(S(=O)(=O)O)cc2c1`, -18.2%; with `C#CCOc1ccc2c(C)cc(=O)oc2c1`, 3.57%.
Regarding `Cc1cc(Nc2ccccc2C(=O)O)ccc1Cl`, the “viability change, negative = cytotoxic” value was -26.8%.
Same read-out and setting: to `CN1C(=O)CN2CCc3ccccc3C2c2cc(Cl)ccc21` (stereo not drawn) belongs 2.21%; to `CN1CCN2c3ncccc3Cc3ccccc3C2C1` (stereo not drawn), -17.9%; to `CC1(C)C(\C=C/C=C\C=C/C=C2/N(CCCCS(=O)(=O)O)c3ccc4ccccc4c3C2(C)C)=[N+](CCCCS(=O)(=O)[O-])c2ccc3ccccc3c21`, -19.4%.
Still for that read-out and setting: with `CCC(=O)NCCC1CCc2ccc3c(c21)CCO3` (stereo not drawn) the figure was -2.36%.

Another assay can be described thus: qHTS assay for identifying genotoxic compounds that show differential cytotoxicity against isogenic chicken DT40 cell lines with known DNA damage response pathways - wild type cell line (AID 743012). Note: nearly all actives have a fitted effect of over 60% in size. The note with it: DT40 wild type chicken cells viability, CellTiter-Glo, 40 h; series mostly up to 68.4 µM; activity change, negative = cytotoxicity: at the top concentration. The method in brief:
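Cytotoxicity in repair-proficient parental chicken DT40 cells serves as the comparator for Rad54/Ku70- and Rev3-deficient lines. Cells were exposed to compounds for 40 h at 37 C/5% CO2, and ATP-based luminescence (CellTiter-Glo) measured viability.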
Consider `CCCCCC(O)/C=C/C=O` (stereo not drawn), for which the “activity change, negative = cytotoxicity” value is -3.76%.
As to `CCC(c1ccccc1)c1noc(CCN(CC)CC)n1` (stereo not drawn), the Potency is 23.7 µM (active).
As to `CC[C@H](C)CCCCC(=O)N[C@@H](CCN)C(=O)N[C@H](C(=O)N[C@@H](CCN)C(=O)N[C@H]1CCNC(=O)[C@@H]([C@H](C)O)NC(=O)[C@H](CCN)NC(=O)[C@H](CCN)NC(=O)[C@H](CC(C)C)NC(=O)[C@@H](CC(C)C)NC(=O)[C@H](CCN)NC1=O)[C@@H](C)O` (X2-[Dab]T[Dab][Dab][Dab][dL]L[Dab][Dab][dT]; lactam 4-C), the “activity change, negative = cytotoxicity” value is 9.47% [at 31.4 µM].
The same measure, in the same setting: to `O=C1CCC(=O)N1CO` belongs 3.54%.
The same measure, in the same setting: with `CCOC(=O)O[C@]1(C(=O)COC(=O)CC)CC[C@H]2[C@@H]3CCC4=CC(=O)C=C[C@]4(C)[C@H]3[C@@H](O)C[C@@]21C` the figure was -27.7% [at 31.4 µM].
On to `CC(=O)[C@]1(O)Cc2c(O)c3c(c(O)c2[C@@H](O[C@H]2C[C@H](N)[C@H](O)[C@H](C)O2)C1)C(=O)c1c(O)cccc1C3=O`, for which the Potency was 18.8 nM (active) and 21.1 nM (active).
On to `Cc1nc(NS(=O)(=O)c2ccc(N)cc2)nc(C)c1Br`, for which the “activity change, negative = cytotoxicity” value is 10.5%.
As for `C#CCOc1ccc2c(C)cc(=O)oc2c1`, the “activity change, negative = cytotoxicity” value is -9.07%.
With `CCC(=O)NCCC1CCc2ccc3c(c21)CCO3` (stereo not drawn), the Potency is 26.6 µM (active).
